Laboratory results as given in the supplement of paper PMC10981050.
Values joined by “and” are separate entries in the source; they are usually repeats but may differ in a detail not shown here. Equal entries are not always repeated.

Tests used:
Assay in all cases: cell viability relative to vehicle control; higher = less cytotoxic
Conditions in all cases: 10 µM
K562 = test system: K562
Method in brief: (§1)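 CRISPR-edited mutant clones and isogenic wild-type clones from four leukaemia lines were screened against Selleck bioactive, kinase and epigenetic probe libraries, with identity-inconsistent compounds excluded. Each compound was acoustically dispensed at a single 10 µM dose into 384-well plates holding 2000 cells in 50 µL medium per well. After 48 h the supernatant was removed and CellTiter-Glo luminescence was read. Viability was expressed as percent of the on-plate vehicle control and analysed in Genedata Screener.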

MARIMO = test system: MARIMO
Method in brief: as §1

MOLM14 = test system: MOLM14
Method in brief: as §1

OCI-AML2 = test system: OCI-AML2
Method in brief: as §1

| Compound | cell viability (K562; SRSF2 genotype: SRSF2 P95H/wt) | cell viability (K562; SRSF2 genotype: SRSF2 wt/wt) [%] | cell viability (MARIMO; SRSF2 genotype: SRSF2 P95H/wt) [%] | cell viability (MARIMO; SRSF2 genotype: SRSF2 wt/wt) [%] | cell viability (MOLM14; SRSF2 genotype: SRSF2 P95H/wt) [%] | cell viability (MOLM14; SRSF2 genotype: SRSF2 wt/wt) [%] | cell viability (OCI-AML2; SRSF2 genotype: P95H/wt) [%] | cell viability (OCI-AML2; SRSF2 genotype: wt/wt) [%] |
| --- | --- | --- | --- | --- | --- | --- | --- | --- |
| O=C(c1ccccc1)C(O)O [Phenylglyoxal hydrate] | 95.7% and 96.9% | 104 | 86.3 | 86.1 | 67.8 | 66 | 81.6 | 100 |
| Cc1ccc(C=O)o1 [5-Methyl furfural] | 104% | 95.7 | 99.8 | 94.2 | 99.1 | 101 | 103 | 103 |
| CN1CCN(C(=O)c2ccc(-c3ccc4c(C=O)c(O)ccc4c3)s2)CC1 | 68.3% and 74.8% | 71.6 | 66.8 | 53.4 | 73.2 | 76.8 | 72.9 | 79.5 |
| CNC(=O)c1cc(COc2nnc(Nc3ccc(Cl)cc3)c3ccoc23)ccn1 [Telatinib (BAY 57-9352)] | 94.6% and 90.8% | 98.7 | 106 | 106 | 108 | 97.3 | 90.6 | 99.5 |
| CN1[C@@H]2CC[C@H]1C[C@@H](OC(=O)c1c[nH]c3ccccc13)C2 [Tropisetron] | 92.1% and 89.1% | 97.1 | 87.4 | 89 | 105 | 104 | 91.8 | 98.3 |
| Cc1cc(-c2cc(C)c(NCCCS(=O)(=O)O)c(C)c2)cc(C)c1N | 106% and 93.5% | 105 | 96.3 | 111 | 100 | 108 | 99.9 | 99 |
| C=C1CC[C@@H]2[C@](C)(COC(=O)CCC(=O)O)[C@H](OC(=O)CCC(=O)O)CC[C@@]2(C)[C@@H]1/C=C/C1=CCOC1=O [Dehydroandrographolide Succinate Potasium Sa] | 105% and 103% | 105 | 105 | 101 | 99.1 | 105 | 109 | 104 |
| CCCc1cc(C)[nH]c(=O)c1CNC(=O)c1cc(-c2ccc(N3CCN(C(C)C)CC3)nc2)cc2c1cnn2C(C)C | 36.5% and 35% | 30.5 | 81.1 | 80 | 49.8 | 60.8 | 4.14 | 31.8 |
| CNC(=O)c1ccc(N2C(=S)N(c3ccc(C#N)c(C(F)(F)F)c3)C(=O)C2(C)C)cc1F [MDV3100 (Enzalutamide)] | 84.9% and 91.7% | 89.2 | 90.4 | 89.1 | 89.2 | 90.3 | 83.3 | 80.3 |
| CC(C)(O)CNc1nc(Nc2ccnc(C(F)(F)F)c2)nc(-c2cccc(C(F)(F)F)n2)n1 [AG-221 (Enasidenib)] | 102% and 103% | 103 | 93.1 | 99.8 | 97.8 | 110 | 84.6 | 89.4 |
| CC(=O)S[C@@H]1CC2=CC(=O)CC[C@]2(C)[C@H]2CC[C@@]3(C)[C@@H](CC[C@@]34CCC(=O)O4)[C@H]12 [spironolactone] | 87.8% and 90.2% | 89.7 | 78.3 | 84.5 | 90.1 | 91.5 | 90.6 | 97.9 |
| O=C(O)c1ccc(O)c2ncccc12 | 99.2% and 102% | 97.3 | 107 | 108 | 98.9 | 102 | 108 | 102 |
| CN(CCN1CCC(OC(=O)Nc2ccccc2-c2ccccc2)CC1)C(=O)c1ccc(CN2CCC(C(N)=O)CC2)cc1 [Revefenacin] | 94.7% and 89.9% | 92.8 | 82.7 | 90.8 | 87.1 | 92.2 | 83.2 | 83.5 |
| C[C@@H]1C(=O)O[C@H]2C[C@@]34[C@H]5C[C@@H](C(C)(C)C)[C@]36[C@@H](OC(=O)[C@@H]6O)O[C@@]4(C(=O)O5)[C@]21O [Ginkgolide A] | 105% and 100% | 97.8 | 101 | 106 | 105 | 103 | 106 | 95.5 |
| Cc1onc(-c2ccccc2Cl)c1C(=O)N[C@@H]1C(=O)N2[C@@H]1SC(C)(C)[C@@H]2C(=O)O [Cloxacillin sodium] | 102% and 109% | 97.6 | 102 | 106 | 102 | 106 | 105 | 108 |
| C[C@@H]1CC[C@@]2(NC1)O[C@H]1C[C@H]3[C@@H]4CC=C5C[C@@H](O[C@@H]6O[C@H](CO)[C@@H](O[C@@H]7O[C@@H](C)[C@H](O)[C@@H](O)[C@H]7O)[C@H](O)[C@H]6O)CC[C@]5(C)[C@H]4CC[C@]3(C)[C@H]1[C@@H]2C [Khasianine] | 104% and 102% | 103 | 102 | 104 | 104 | 102 | 104 | 107 |
| Nc1nc(NC2CC2)cc(-c2cccc(Cl)c2Cl)n1 | 26.5% and 36.8% | 41.5 | 41.3 | 38 | 34.5 | 21.5 | 60.8 | 48.5 |
| Nc1c(Br)cc(Br)cc1CN[C@H]1CC[C@H](O)CC1 [Ambroxol] | 97.6% and 99.3% | 98.9 | 96.2 | 96.7 | 101 | 102 | 104 | 112 |
| Cc1ccnc2c1NC(=O)c1cccnc1N2C1CC1 [Nevirapine (Viramune)] | 101% and 89.6% | 95.5 | 93.3 | 99.3 | 89.9 | 0.15 | 91.6 | 104 |
| COc1ccc2c(c1O)-c1c(O)c(OC)cc3c1[C@H](C2)[N+](C)(C)CC3 [Magnoflorinechloride] | 99.2% and 99.7% | 98.2 | 99.4 | 103 | 103 | 102 | 93.8 | 98.7 |

| Compound | cell viability (K562; SRSF2 genotype: SRSF2 P95H/wt) | cell viability (K562; SRSF2 genotype: SRSF2 wt/wt) [%] | cell viability (MARIMO; SRSF2 genotype: SRSF2 P95H/wt) [%] | cell viability (MARIMO; SRSF2 genotype: SRSF2 wt/wt) [%] | cell viability (MOLM14; SRSF2 genotype: SRSF2 P95H/wt) [%] | cell viability (MOLM14; SRSF2 genotype: SRSF2 wt/wt) [%] | cell viability (OCI-AML2; SRSF2 genotype: P95H/wt) [%] | cell viability (OCI-AML2; SRSF2 genotype: wt/wt) [%] |
| --- | --- | --- | --- | --- | --- | --- | --- | --- |
| C[C@@H]1CC[C@@]2(OC1)O[C@H]1C[C@H]3[C@@H]4CC=C5C[C@@H](O[C@@H]6O[C@H](CO)[C@@H](O[C@@H]7O[C@@H](CO)[C@H](O)[C@H]7O)[C@H](O)[C@H]6O[C@@H]6O[C@@H](C)[C@H](O)[C@@H](O)[C@H]6O)CC[C@]5(C)[C@H]4CC[C@]3(C)[C@H]1[C@@H]2C [Polyphyllin I] | 0.33% | 0.31 | 0.37 | 0.67 | 0.32 | 0.29 | 0.21 | 0.36 |
| COc1cc2ncnc(Nc3cccc(Cl)c3)c2cc1OC [AG-1478 (Tyrphostin AG-1478)] | 75% and 83.2% | 76.4 | 81.7 | 90 | 59.7 | 67.6 | 58 | 62.2 |
| CC1(C)C2CCC1(C)C(O)C2 (single isomer, unassigned; (-)) [(-)-Borneol] | 103% | 106 | 100 | 109 | 101 | 104 | 109 | 106 |
| COc1ncc(-c2ccc3nccc(-c4ccnnc4)c3c2)cc1NS(=O)(=O)c1ccc(F)cc1F | 31.8% and 30.2% | 34.8 | 26.4 | 24.1 | 1.48 | 11.9 | 0.26 | 1.55 |
| O=c1cc(-c2ccccc2)oc2cc(O)cc(O)c12 [Chrysin] | 100% and 104% | 105 | 93 | 107 | 81.1 | 93.7 | 86.7 | 75.3 |
| COC(=O)N[C@H](C(=O)N1CC2(CC2)C[C@H]1c1nc(-c2ccc3c(c2)C(F)(F)c2cc(-c4ccc5[nH]c([C@@H]6[C@H]7CC[C@H](C7)N6C(=O)[C@@H](NC(=O)OC)C(C)C)nc5c4)ccc2-3)c[nH]1)C(C)C [Ledipasvir (GS5885)] | 84.9% and 87.8% | 84.3 | 86.4 | 90.2 | 73.7 | 84.3 | 87.9 | 91.8 |
| CCOC(C)OCCc1ccccc1 (configuration not stated) [Efetaal] | 105% and 100% | 108 | 97.8 | 99.3 | 107 | 107 | 104 | 98.9 |
| CCOc1cc2ncc(C#N)c(Nc3ccc(F)c(Cl)c3)c2cc1NC(=O)/C=C/CN(C)C [Pelitinib (EKB-569)] | 9.19% and 1.6% | 0.91 | 5.88 | 1.37 | 0.45 | 0.62 | 0.33 | 0.46 |
| CCOC(=O)C1=C[C@@H](OC(CC)CC)[C@H](NC(C)=O)[C@@H](N)C1 [Oseltamivir Phosphate] | 103% and 105% | 104 | 102 | 106 | 110 | 109 | 110 | 104 |
| COc1cc2c(cc1OC)-c1cc3ccc(OC)c(OC)c3c[n+]1CC2 [Palmatine] | 80.5% and 88.6% | 90.2 | 92.6 | 92 | 93.5 | 90.9 | 88.8 | 78.7 |
| Oc1ccc(-c2nc(-c3ccc(F)cc3)c(-c3ccncc3)[nH]2)cc1 | 89.5% and 96.2% | 93.5 | 101 | 113 | 97.9 | 97.3 | 99.7 | 106 |
| O=C(Cc1ccc(-c2ccc(OCCN3CCOCC3)cc2)cn1)NCc1ccccc1 | 10.7% and 34.3% | 33 | 6.74 | 9.4 | 1.55 | 2.72 | 4.61 | 8.35 |
| CC[C@H]1OC(=O)[C@H](C)[C@@H](O[C@H]2C[C@@](C)(OC)[C@@H](O)[C@H](C)O2)[C@H](C)[C@@H](O[C@@H]2O[C@H](C)C[C@H](N(C)C)[C@H]2O)[C@](C)(OC)C[C@@H](C)C(=O)[C@H](C)[C@@H](O)[C@]1(C)O [Clarithromycin (Biaxin, Klacid)] | 105% and 111% | 107 | 99 | 102 | 99.6 | 104 | 108 | 91.7 |
| COCCCOc1cc(C[C@@H](C[C@H](N)[C@@H](O)C[C@H](C(=O)NCC(C)(C)C(N)=O)C(C)C)C(C)C)ccc1OC [Aliskiren Hemifumarate] | 104% and 99.9% | 95.5 | 92.3 | 101 | 91.8 | 98.7 | 92.5 | 106 |
| NCCCCCC(=O)O | 99% and 100% | 99.6 | 101 | 98.5 | 103 | 105 | 113 | 99 |
| Cc1ccc(C(=O)Nc2cccc(C(F)(F)F)c2)cc1Nc1nc(-c2cccnc2)nc2c1cnn2C | 65.9% and 77.9% | 64.2 | 46.1 | 60.5 | 91 | 110 | 87 | 82.7 |
| Clc1ccc(NN=C(c2ccccc2)c2ccccn2)nc1 | 17.9% and 15.3% | 20 | 3.72 | 0.76 | 1.65 | 0.71 | 5.44 | 3.14 |
| OC[C@H]1O[C@@](CO)(OC[C@@]2(OC[C@@]3(O[C@H]4O[C@H](CO)[C@@H](O)[C@H](O)[C@H]4O)O[C@H](CO)[C@@H](O)[C@@H]3O)O[C@H](CO)[C@@H](O)[C@@H]2O)[C@@H](O)[C@@H]1O [Nystose] | 106% and 101% | 111 | 100 | 101 | 106 | 100 | 106 | 102 |
| C/C(=C\C(=O)Nc1ccccc1C(=O)O)c1ccc2ccccc2c1 | 101% and 90.8% | 106 | 84.3 | 98.2 | 88.5 | 92.8 | 95.1 | 93.6 |
